Bioassay records from PubChem BioAssay.
DT40 TDP1 no CPT: qHTS for Inhibitors of human tyrosyl-DNA phosphodiesterase 1 (TDP1): qHTS in cells in absence of CPT. DT40 Tdp1-/- hTDP1 cells, no CPT, ATP luminescence, 48 h. 420,000 tested, 15% active. Potency, µM (titrated, usually from 46.2 µM), for inactives: at the highest dose activity change, negative = growth inhibition, actives largely listed as inhibitors. AID 686978, 2013; note: potency is the fitted concentration of half-maximal effect; nearly all actives have a fitted effect of over 55% in size
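Luminescent ATP content (CellTiter-Glo) served as the growth readout. Knockout chicken DT40 cells expressing human TDP1 were exposed to compounds without camptothecin for a minimum 48 hr at 37 °C.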
TDP1 block: blocks human tyrosyl-DNA phosphodiesterase 1; 350,000 tested, 0.28% active; Potency, µM (doses to about 130 µM), without a hit: top-dose activity change, negative = inhibition, actives largely listed as inhibitors; AID 485290; recombinant TDP1, AlphaScreen DNA substrate cleavage; note: potency is the fitted concentration of half-maximal effect; nearly all actives have a fitted effect of over 40% in size
Target sequence (Q9NUW8 whole entry, looked up): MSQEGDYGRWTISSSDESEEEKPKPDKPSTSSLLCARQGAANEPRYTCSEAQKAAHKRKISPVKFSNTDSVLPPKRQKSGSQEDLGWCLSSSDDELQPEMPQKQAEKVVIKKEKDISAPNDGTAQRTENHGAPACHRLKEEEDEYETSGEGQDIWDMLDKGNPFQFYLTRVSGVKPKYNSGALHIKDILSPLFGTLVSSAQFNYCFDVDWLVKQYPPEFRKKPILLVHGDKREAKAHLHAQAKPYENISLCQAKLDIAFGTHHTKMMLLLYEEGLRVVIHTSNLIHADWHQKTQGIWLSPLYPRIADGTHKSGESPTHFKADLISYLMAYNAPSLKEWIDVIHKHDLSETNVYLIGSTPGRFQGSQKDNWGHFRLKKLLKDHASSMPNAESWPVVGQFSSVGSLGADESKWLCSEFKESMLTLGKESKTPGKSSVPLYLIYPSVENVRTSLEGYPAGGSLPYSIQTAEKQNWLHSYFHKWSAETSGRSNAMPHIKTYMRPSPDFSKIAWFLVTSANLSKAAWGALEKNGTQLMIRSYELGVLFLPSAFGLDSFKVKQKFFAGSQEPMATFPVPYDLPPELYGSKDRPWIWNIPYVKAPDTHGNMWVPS
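Enzyme-compound mixtures sat 15 min at room temperature, followed by a 5 min reaction with 15 nM final substrate and 10 min with AlphaScreen beads. Recombinant human Tdp1 was used at 1 nM final.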
IL-1B inflam inh: inhibitors of inflammasome signaling (IL-1 beta secretion). 360,000 tested, 4.7% active. activity change, % at 57.5 µM. THP-1 LPS/ATP IL-1B secretion, AlphaLISA, 16 h; hits give low values. AID 743279; in the data active = activity change below about -50%; inconclusive = mostly about -30% to -49%
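Secreted IL-1B measured by AlphaLISA bead assay after 16 h compound exposure of THP-1 cells; compounds (final up to 57.5 uM) added 1 h before LPS (250 ng/mL) and ATP (1.25 mM) stimulation; lower signal means less secretion.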
Giardia killer: kills Giardia lamblia; Giardia lamblia trophozoite viability; activity change, % at 7.66 µM, hits read low; 340,000 tested, 0.15% active; AID 540267; in the data active = activity change below about -80%; inconclusive = between about -30% and that limit;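 note: parasites exposed to compound for two days anaerobically before the ATP read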
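Trophozoites 100 cells/well + cpd; 48 hrs, 37 deg C, anaerobic. ATPLite 1-Step added, 15-30 min RT, luminescence read (ATP-based viability).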
ELG1 DNA repair: ELG1-dependent DNA repair inhibition. HEK293T ELG1-luciferase reporter, luminescence, 16 h; DNA damage induced by 5-fluorouridine. 330,000 tested, 2.3% active. Potency, µM (highest dose often 46.1 µM), for the others: at the highest dose activity change, negative = inhibition, most hits filed as inhibitors; note: potency is the fitted concentration of half-maximal effect; nearly all actives have a fitted effect of over 55% in size
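In this reporter screen, reduction of luminescence relative to DMSO vehicle indicated activity. Compounds and 5-fluorouridine were added together to 2,000 cells per well, incubated for 16 hr at 37 °C, then developed with ONE-Glo.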
TDP1 cell CPT: growth inhibition of DT40 Tdp1-/-;hTDP1 cells with camptothecin (screen for TDP1 inhibitors); Potency, µM (doses to about 46.2 µM), for the others: at the top dose activity change, negative = growth inhibition, actives largely listed as inhibitors; 420,000 tested, 12% active; chicken DT40 Tdp1-/-;hTDP1 cells + 20 nM CPT, ATP luminescence, 48 h; note: potency is the fitted concentration of half-maximal effect; nearly all actives have a fitted effect of over 55% in size
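Chicken DT40 Tdp1-/- cells stably complemented with human TDP1 were seeded at 400 cells/well in medium containing 20 nM camptothecin, exposed to pin-transferred compounds, and grown at 37 °C for at least 48 hr. Viability was read as ATP luminescence.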
* = called active by the depositor; i = inactive; ? = inconclusive; . = not tested or not shown; ! = not confirmed by another sample; [ ] = remark or other dose. A selection: hits, their analogues and other compounds. The true share with any hit is near 19%. Unless noted, calls come from the whole dose curve; as a rule, active = well fitted curve in the direction sought with a large enough effect; inconclusive = small, poorly fitted or top-dose-only effect, or another doubt; inactive = no such curve, though single readings can be large; an effect the other way counts as inactive or inconclusive. % is set by controls: 0 for no effect and ±100 for the full control effect.

SMILES	DT40 TDP1 no CPT	TDP1 block	IL-1B inflam inh	Giardia killer	ELG1 DNA repair	TDP1 cell CPT
Cc1ccc(NC(=O)N2CCN(c3cc(-c4noc(C)n4)ccc3C)CC2)c(F)c1	16µM*	4%	.	.	.	?
Cc1ccccc1CN1CCc2nc(N3CCN(c4ccccn4)CC3)ncc2C1	?	-4%	.	.	.	?
CC(C)C[C@H](NC(=O)[C@H](Cc1ccccc1)NC(=O)CNC(=O)[C@H](CS)N(C(=O)[C@@H](N)Cc1ccc(O)cc1)C(C)(C)C)C(=O)N([C@H](C(=O)O)[C@H](C)O)C(C)(C)C	-4%[4.12 µM]	2%	.	.	.	-5%[4.12 µM]
Cn1cccc1/C=C1/C(=O)NC(=S)N(Cc2ccc(F)cc2)C1=O	2.6µM*	.	?	7	-1%	3.7µM*
CCc1cccc(CC)c1N(COC)C(=O)CCl	?	8%[56.1 µM]	-19	-3	.	21µM*!
CCN(CC)c1ccc(N=Cc2c(O)n(-c3ccc(OC)cc3)c(=O)[nH]c2=O)cc1	?	-1%	3	1	-3%	?
S=P(NCCNP(=S)(N1CC1)N1CC1)(N1CC1)N1CC1	1.3µM*	.	8	-2	.	-59%
O=C(CSC1c2ccccc2-c2ccccc21)N/N=C/c1ccccc1O	6.5µM*	9%	50	-2	3.7µM*	7.3µM*
O=C(O)c1cc(Cl)ccc1Cl	.	14%	.	.	.	.
COc1ccc(C2=CCC3CCCCN3C2)cc1OC (stereo not given)	-22%	0%	-16	9	?	-23%
c1ccc(OP(Oc2ccccc2)Oc2ccccc2)cc1	.	8%	.	.	.	.
O=C(CCc1ccccc1)N1Cc2cc(N3CCOCC3)ccc2-n2nncc2C1	-8%	.	-16	.	.	-29%
C[C@@]12CC[C@H](O)C[C@@H]1CC[C@H]1[C@H]2CC[C@@]2(C)[C@@H](C3=CC(=O)OC3)CC[C@]12O	.	3%[21 µM]	.	.	.	.
NCCCCN=C(N)N	6.7µM*!	8%[56.1 µM]	.	.	.	8.4µM*!
Cc1ccc(-c2nn(Cc3ccccc3)cc2C=O)cc1	?	-3%	-10	18	?	-8%
CN(C)C(Cc1ccccc1)C(=O)c1ccc(-c2ccccc2)cc1 (stereo not given)	?	4%	-21	6	-6%	?
CC(=NCCC(c1ccccc1)c1ccccc1)c1c(O)n(C)c(=O)n(C)c1=O	13µM*	0%	47	-3	?	21µM*
CCCCn1c(C)c(C(=O)OCC)c2c(CN3CCOCC3)c(O)ccc21	-17%	2%	-60*	8	?	-21%
CCCCCc1cc(O)c2c(c1)OC(C)(C)[C@@H]1CCC(C(=O)O)=C[C@H]21	.	8%	.	.	.	.
O=C1c2ccccc2C(=O)c2c1ccc1c(=O)n(-c3ccccc3)[nH]c21	23µM*	8%	-12	-19	?	?
CCCCn1c(=O)c(C(=O)Nc2ccccn2)c(O)c2ccccc21	4.1µM*	.	37	-13	1%	3.3µM*
CCC1(C)Cc2ccccc2-c2c1c(=O)n(Cc1ccccc1)c1nnnn21 (stereo not given)	?	-1%	-4	-14	-13%	?
OC[C@H]1O[C@@H](n2cnc3cc(Cl)c(Cl)cc32)[C@H](O)[C@H]1O	?	9%	.	.	.	16µM*
COc1ccccc1-n1c(/C=C/c2ccc(O)cc2)nc2ccccc2c1=O	?	.	?	-6	?	?
CCCCCCCCCC(CC)c1ccc(S(=O)(=O)O)cc1 (stereo not given)	?	6%	.	.	.	?
SMILES	DT40 TDP1 no CPT	TDP1 block	IL-1B inflam inh	Giardia killer	ELG1 DNA repair	TDP1 cell CPT
Cc1ccc(NC(=S)NC2CC3CCC(C2)N3Cc2ccco2)cc1C (stereo not given)	?	1%	-12	-3	3%	?
C=C(C)[C@H]1C2C(=O)O[C@H]1[C@H]1OC(=O)[C@@]34O[C@@H]3C[C@]2(O)[C@@]14C	-1%	5%	.	.	.	-2%
O=C(CCl)c1ccc(Oc2ccc(C(=O)CCl)cc2)cc1	?	14%	.	.	.	?
O=C(NCCSc1c(-c2ccccc2)[nH]c2ccccc12)c1ccc(S(=O)(=O)N2CCOCC2)cc1	8.2µM*	6%	.	.	.	5.8µM*
C[C@@]12CC[C@H](O)C[C@@H]1CC[C@H]1[C@@H]2C[C@@H](O)[C@]2(C)[C@@H](C3=CC(=O)OC3)CC[C@]12O	.	11%[21 µM]	.	.	.	.
COC(=O)C1=C(c2cc3ccccc3o2)C[C@@H]2CC[C@H]1N2C(=O)NCc1cccc2ccccc12	16µM*	.	-15	9	.	?
Cc1ccccc1CS(=O)(=O)Cc1ccc(C(=O)N2CCC3(CC2)OCCO3)o1	-10%	4%	9	-6	-9%	1%
CSSC	.	12%	.	.	.	.
Cc1cc(OCC(=O)N2CCC(C(=O)NCC(C)C)CC2)c2c3c(c(=O)oc2c1)CCCC3	13µM*	1%	46	-4	5%	-19%
O=c1c2ccccc2cnn1Cc1n[nH]c(=S)n1C1CC2CCC1C2 (stereo not given)	18µM*	.	4	-3	?	?
CCOc1ccc(NC(=O)CSc2oc(-c3ccccc3)nc2S(=O)(=O)c2ccc(Cl)cc2)cc1	21µM*	3%	.	.	.	7.3µM*
COc1ccccc1N1CCN(S(=O)(=O)c2ccc3c(c2)oc(=O)n3C)CC1	?	7%	-12	-1	5%	-3%
Cc1c(-c2cccc(Cl)c2)nc2ccccc2c1C(=O)N1CCC2(CC1)OCCO2	?	3%	i	-10	-27%	21µM*
COc1ccc(CCNc2nc3ccc(Cl)cc3n3cnnc23)cc1OC	16µM*	-3%	.	.	.	18µM*
Cc1ccccc1N1C(=O)NC(=O)/C(=C/c2ccc(N3CCOCC3)o2)C1=O	-13%	6%	.	2	3%	2%
